The values below come from PubChem BioAssay (Tox21).

Several values for one entry are separate records, joined by “and”; a condition that tells them apart may be missing. Identical values can stand only once. Inconclusive results are not listed. Where a call stands in place of a potency, no number is given. Activity calls are given as the source filed them. The call rests on the fitted dose curve; in most records, active means well fitted cell-killing curve with a large enough effect in the repeat runs; inconclusive means weak or mixed curves, or effect the other way; inactive means flat fitted curve, though single readings scatter.
Potency means the concentration at half of the fitted maximal effect.

The nature of the experiment: Caspase-3/7 induction in HepG2 cells by small molecules, qHTS cell viability counter screen (AID 1346981). Further: nearly all actives have a fitted effect of over 30% in size. Particulars: CellTiter-Fluor fluorescence, 17 h; series mostly up to 92.4 µM. The text has this:
U.S. Tox21 Program National Center for Advancing Translational Sciences [NCATS] NIH Chemical Genomics Center [NCGC] U.S. Environmental Protection Agency [EPA] National Institutes of Environmental Health Sciences [NIEHS] National Toxicology Program [NTP] U.S. Food and Drug Administration [FDA] Tox21 Assay Overview: Apoptosis is a process of programmed cell death and plays a central role in the development of multicellular organisms. It is a highly regulated process and induces cell death by activating caspases, which are the members of cysteine aspartic acid-specific protease (caspase) family. Caspases involved in apoptosis are classified by their mechanism of action as initiator caspases (caspase-2, -8, -9 and -10) and executioner caspases (caspase-3, -6, and -7). Inhibition of apoptosis results in number of cancers, autoimmune diseases, inflammatory diseases and viral infection. To identify small molecule compounds that induce apoptosis, a homogeneous, luminescent Caspase-Glo 3/7 assay was used. Wild type HepG2 cells were used to screen Tox21 libraries for identifying caspase-3/7 activity inducers. Also cytotoxicity of the compounds was tested in parallel by measuring the cell viability using CellTiter-Fluor assay system in the same wells.
Tox21 Assay Protocol Summary: HepG2 cells were dispensed at 2,000 per well in 5uL of culture medium into white solid bottom 1536-well plates (Corning Life Sciences, Corning, NY) using a Multidrop Combi (Thermo Scientific, Waltham, MA) dispenser. The assay plates were incubated at 37 C and 5% CO2 for 5hr, and then 23nL of compounds dissolved in DMSO and positive control were transferred using a Pintool station ([…], San Diego, CA). The assay plates were incubated at 37C and 5% CO2 for 17hr. For cytotoxicity read, after 16hr incubation at 37C, 1uL CellTiter-Fluor reagent (Promega Corporation, Madison, WI) was added to each well of the assay plates using Flying Reagent Dispenser (FRD, Aurora Discovery, San Diego, CA). After 1hr incubation at 37C and 5% CO2, the fluorescence signal was quantified using a ViewLux plate reader (PerkinElmer, Shelton, CT).
For `Nc1ccc(S(N)(=O)=O)cc1`, the Potency result was “inactive”.

Regarding `CC1(C)O[C@@H]2C[C@H]3[C@@H]4CCC5=CC(=O)C=C[C@]5(C)[C@@]4(F)[C@@H](O)C[C@]3(C)[C@]2(C(=O)CO)O1`, the Potency entry was “inactive”.

Turning to `Cc1ncc([N+](=O)[O-])n1C`, the Potency entry was “inactive”.

Regarding `O=C1c2c(O)cccc2Cc2cccc(O)c21`, the Potency result is “inactive”.

On to `Cc1cccc(C)c1`, for which the Potency entry was “inactive”.

Turning to `CCCC[P+](CCCC)(CCCC)CCCC`, the Potency entry was “inactive”.

For `Nc1c2c(nc3ccccc13)CCCC2`, the Potency entry is “inactive”.

Consider `OC[C@H]1O[C@H](O[C@]2(CCl)O[C@H](CCl)[C@@H](O)[C@@H]2O)[C@H](O)[C@@H](O)[C@H]1Cl`, for which the Potency result is “inactive”.

For `O=C(O)CC(O)C(=O)O` (stereo not given), the Potency result was “inactive”.

`CC(O)(P(=O)(O)O)P(=O)(O)O`: the Potency entry is “inactive”.

In the case of `O=CC(=O)c1ccccc1`, the Potency entry is “inactive”.

Turning to `O=C1OC2(c3ccccc31)c1cc(Br)c(O)c(Br)c1Oc1c2cc(Br)c(O)c1Br`, the Potency is 6.2 µM (active) and 19.9 µM (active) and 10.6 µM (active).

For `CCCc1cc(=O)[nH]c(=S)[nH]1`, the Potency result was “inactive”.

For `F[B-](F)(F)F`, the Potency result was “inactive”.

Consider `COc1ccc(CN(CCN(C)C)c2ccccn2)cc1`, for which the Potency entry was “inactive”.

For the molecule `Nc1c(N=Nc2ccc(-c3ccc(N=Nc4cc(S(=O)(=O)O)c5ccccc5c4N)cc3)cc2)cc(S(=O)(=O)O)c2ccccc12`, the Potency was 17.2 µM (active).

Turning to `Cc1cc(=O)oc2cc(O)ccc12`, the Potency result was “inactive”.

On to `CCN(Cc1c(F)cccc1Cl)c1c([N+](=O)[O-])cc(C(F)(F)F)cc1[N+](=O)[O-]`, for which the Potency result is “inactive”.

In the case of `O=C(Nc1ncc([N+](=O)[O-])s1)c1cccs1`, the Potency was 29.8 µM (active).

Regarding `NC1CCCCC1`, the Potency result is “inactive”.

`NC(=O)c1cccnc1`: the Potency result is “inactive”.

Consider `CN1[C@@H]2CC(OC(=O)[C@H](CO)c3ccccc3)C[C@H]1[C@@H]1O[C@@H]12` (stereo not given in full), for which the Potency entry is “inactive”.

For `NS(=O)(=O)O`, the Potency result is “inactive”.

In the case of `Cc1cn([C@H]2C=C[C@@H](CO)O2)c(=O)[nH]c1=O`, the Potency result is “inactive”.

On to `CCCCNC(=O)NS(=O)(=O)c1ccc(C)cc1`, for which the Potency entry is “inactive”.

In the case of `C/C=C/C=C/C(=O)O`, the Potency result is “inactive”.

For the molecule `C1CCC(C(CC2CCCCN2)C2CCCCC2)CC1` (stereo not given), the Potency was 29.8 µM (active).

As for `CC12CCC(CC1)C(C)(C)O2`, the Potency result is “inactive”.

On to `C1=CC2C3C=CC(C3)C2C1` (stereo not given), for which the Potency result is “inactive”.

`Cc1c(C(=O)O)c(O)cc2c1C(=O)c1c(O)c([C@@H]3O[C@H](CO)[C@@H](O)[C@H](O)[C@H]3O)c(O)c(O)c1C2=O`: the Potency was 18.9 µM (active) and 15.4 µM (active) and 26.6 µM (active).

On to `CC(=O)CCC(=O)O`, for which the Potency entry is “inactive”.

`O=S1(=O)OC(c2ccc(O)cc2)(c2ccc(O)cc2)c2ccccc21`: the Potency is 34.4 µM (active) and 48.6 µM (active) and 15 µM (active).

On to `CCOc1ccc(NC(C)=O)cc1`, for which the Potency entry is “inactive”.

In the case of `CC/C(=C(\c1ccccc1)c1ccc(OCCN(C)C)cc1)c1ccccc1`, the Potency was 61.1 µM (active) [middle of 4 runs].

With `CC(=O)Nc1c(I)c(NC(C)=O)c(I)c(C(=O)O)c1I`, the Potency result is “inactive”.

As for `CC(C)C(=O)Nc1ccc([N+](=O)[O-])c(C(F)(F)F)c1`, the Potency entry is “inactive”.

In the case of `COc1ccc2cc(S(=O)(=O)N[C@H](CC(=O)N[C@H](Cc3ccc(CN4[C@H](C)CCC[C@@H]4C)cc3)C(=O)N(C)C(C)C)c3ccc4c(c3)OCO4)ccc2c1`, the Potency is 29 µM (active).

As for `C=CCc1ccc(O)c(OC)c1`, the Potency result is “inactive”.

Take `Nc1ccc([N+](=O)[O-])cc1O`: the Potency is 48.6 µM (active).

With `Cc1cc(C)nc(NS(=O)(=O)c2ccc(N)cc2)n1`, the Potency result is “inactive”.
